# Screening data: PubChem BioAssay, National Center for Advancing Translational Sciences (NCATS)
# RORgamma inh: blocks mouse ROR gamma transcriptional activity; 310,000 compounds, 5.4% hits; Potency, µM (top dose mostly 53.6 µM), inactives show at the top dose activity change, negative = inhibition, most hits filed as inhibitors; Drosophila S2 Gal4-RORgamma UAS-luciferase reporter, 20 h; P51450; note: nearly all actives have a fitted effect of over 60% in size
# Target sequence (P51450 whole entry, looked up, the tested form may be a part): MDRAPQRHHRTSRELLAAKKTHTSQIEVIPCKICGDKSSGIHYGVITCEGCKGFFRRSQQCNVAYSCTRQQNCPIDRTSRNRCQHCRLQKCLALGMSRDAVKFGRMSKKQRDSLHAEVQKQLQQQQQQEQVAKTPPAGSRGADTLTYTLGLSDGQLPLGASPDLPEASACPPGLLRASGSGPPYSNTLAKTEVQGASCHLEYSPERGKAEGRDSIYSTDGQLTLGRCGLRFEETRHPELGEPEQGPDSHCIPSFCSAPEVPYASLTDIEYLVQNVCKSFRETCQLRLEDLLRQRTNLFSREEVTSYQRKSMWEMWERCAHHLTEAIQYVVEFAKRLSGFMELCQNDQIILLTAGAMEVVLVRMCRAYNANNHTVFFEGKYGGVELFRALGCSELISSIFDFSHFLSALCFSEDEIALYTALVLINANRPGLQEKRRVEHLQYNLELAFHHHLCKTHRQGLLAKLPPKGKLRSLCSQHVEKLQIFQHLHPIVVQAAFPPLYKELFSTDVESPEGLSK
#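 Drosophila Schneider cells stably carrying a metallothionein-driven Gal4 DBD–ROR gamma fusion and a UAS-Photinus luciferase reporter were exposed to compound for 1 hr, then induced with copper sulfate (700 uM final) for 20 hr at ambient temperature before luminescence reading.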
# TDP1 block: blocks human tyrosyl-DNA phosphodiesterase 1 | Q9NUW8 | recombinant TDP1, AlphaScreen DNA substrate cleavage | Potency, µM (titrated, usually from 130 µM), for the others: at the top dose activity change, negative = inhibition, usual class: inhibitors | 350,000 compounds, 0.28% hits; note: nearly all actives have a fitted effect of over 40% in size
#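 Recombinant human Tdp1 (E. coli-expressed, 1 nM final) preincubated with compounds 15 min at room temperature, then 5'-biotin/3'-phosphotyrosine-FITC DNA substrate (15 nM final) added for 5 min. AlphaScreen beads (10 ug/ml final) added 10 min; cleavage lowers signal.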
# TDP1 cell noCPT: qHTS for Inhibitors of human tyrosyl-DNA phosphodiesterase 1 (TDP1): qHTS in cells in absence of CPT; DT40 Tdp1-/- hTDP1 cells, no CPT, ATP luminescence, 48 h; Potency, µM (top dose mostly 46.2 µM), for the others: top-dose activity change, negative = growth inhibition, most hits filed as inhibitors; 420,000 compounds, 15% hits; AID 686978, 2013; note: nearly all actives have a fitted effect of over 55% in size
#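 Growth of hTDP1-complemented DT40 Tdp1-knockout cells is measured by ATP luminescence after at least 48 hr compound exposure at 37 °C, with DMSO substituting for the 20 nM CPT used in the parallel screen.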
# DT40 TDP1 CPT: growth inhibition of DT40 Tdp1-/-;hTDP1 cells with camptothecin (screen for TDP1 inhibitors); chicken DT40 Tdp1-/-;hTDP1 cells + 20 nM CPT, ATP luminescence, 48 h; Potency, µM (doses to about 46.2 µM), without a hit: at the highest dose activity change, negative = growth inhibition, hits mostly inhibitors; 420,000 compounds, 12% hits; AID 686979; note: nearly all actives have a fitted effect of over 55% in size
#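 Cell growth measured by CellTiter-Glo luminescence after a minimum 48 h, 37 C compound exposure with 20 nM CPT in Tdp1-knockout DT40 cells stably expressing hTDP1, seeded 400/well; qHTS titration format.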
# VP16 counter: counter-screen for ROR gamma inhibitors: Gal4-VP16 reporter | AID 2546 | Potency, µM (doses to about 53.6 µM), without a hit: at the highest dose activity, negative = inhibition, hits mostly inhibitors | Drosophila S2 Gal4-VP16 UAS-luciferase, luminescence, 20 h | 310,000 compounds, 3.5% hits;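 note: Gal4-VP16 expression switched on by copper sulfate through the metallothionein promoter; nearly all actives have a fitted effect of over 50% in size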
# The depositor's hits bear a star; ? = inconclusive; · = not tested or not shown; [ ] = dose if it differs, or a comment. Hits are enriched below; roughly 19% of the tested compounds scored in any of these assays. Calls come from the whole dose curve; as a rule, active = well fitted curve in the direction sought with a large enough effect; inconclusive = small, poorly fitted or top-dose-only effect, or another doubt; inactive = no such curve, though single readings can be large; an effect the other way counts as inactive or inconclusive. % is set by controls: 0 for no effect and ±100 for the full control effect; potency is the fitted concentration of half-maximal effect.
SMILES,RORgamma inh,TDP1 block,TDP1 cell noCPT,DT40 TDP1 CPT,VP16 counter
CCc1ccc2oc(=O)cc(CN3CCN(Cc4ccccc4)CC3)c2c1,-17.4%,·,20.6µM*,?,6.8%
CCc1ccc(-c2nc(CN3CCC(C(=O)NCc4ccc(F)cc4)CC3)c(C)o2)cc1,12.4%,3.9%,?,?,-9.6%
COc1ccccc1C(=O)Nc1nnc2n1CCS2,·,7.7%,-12.3%,-2.6%,·
CNC(=S)N/N=C(\C)c1ccc2c(c1)OCO2,7.08µM*,4.9%,?,20.9%,?
Cc1nc(N2CCN(S(=O)(=O)c3ccccc3C#N)CC2)c2c(-c3ccccc3)csc2n1,·,-0.2%,13µM*,?,·
COC(=O)CC1=C(C(=O)OC)C(c2ccc3c(c2Cl)OCO3)C(C#N)=C(N)O1 (configuration not stated),4.3%,7.2%,-29.9%,?,?
O=C(O)CNC(=O)C1COc2ccccc2O1 (configuration not stated),-17.8%,-1.1%,-12.6%,1.8%,-18.2%
COc1ccc(CCC(C)N2CCOCC2)cc1 (configuration not stated),0.1%,·,-6.2%,-10.7%,-0.3%
O=C(NCC(c1cccs1)N1CCOCC1)c1ccccc1NS(=O)(=O)c1ccc(Br)cc1 (configuration not stated),?,4.3%,14.6µM*,?,-20.6%
CSc1ccccc1C(=O)C1CCCN(Cc2cnn(-c3ccccc3)c2)C1 (configuration not stated),-4.7%,·,?,-26.8%,0.2%
CC(=O)c1ccc(-c2nnc(CCC(=O)N(C)Cc3cccc4cnccc34)o2)s1,0.6%,·,-26.1%,-20.7%,-1.8%
C/C(=N\NC(=O)C1CC1)c1ccc(OC(F)F)cc1OC(F)F,?,·,?,-5.2%,-22.6%
CCOC(=O)N1CCC(n2c(SCC(=O)c3ccccc3)nc3ccsc3c2=O)CC1,-12.3%,-2.9%,2.91µM*,2.59µM*,1.9%
CCOC1CCCC(n2cnc3c(=S)nc[nH]c32)O1 (configuration not stated),·,·,?,-15.1%,·
O=C(c1ccc(F)cc1)C1CCN(CCn2c(=O)[nH]c3ccccc3c2=O)CC1,12.5%,7.1%,·,·,-0.6%
O=c1[nH]c(SCc2ccccc2[N+](=O)[O-])nc2nc[nH]c12,0.4%,2.9%,-3.3%,-5.6%,3.4%
C/C(=N\NC(=O)c1ccncc1)c1ccc(N2CCOCC2)cc1,·,-0.4%,-6.4%,-18.9%,·
Cc1nnc(SC(C)C(=O)Nc2ccc(Cl)cn2)n1Cc1ccccc1 (configuration not stated),8.7%,6.2%,?,-26.3%,-1.0%
CCOc1cc(NC(=O)CCl)c(OCC)cc1NC(=O)CCl,12.6µM*,-1.9%,1.16µM*,2.91µM*,20µM*
CCc1nc2c(OCCC3CCCCC3)cccn2c1N(C)C(=O)c1ccc(C)cc1,·,·,14.6µM*,14.6µM*,·
COc1ccc(-n2nnnc2C(c2ccnc3ccccc23)N2CCN(C/C=C/c3ccccc3)CC2)cc1 (configuration not stated),·,·,4.61µM*,7.31µM*,·
Cc1oc2c(C)c(O)ccc2c(=O)c1-c1nncn1-c1ccccc1,-2.4%,0.0%,-9.4%,-26.6%,7.1%
CCS(=O)(=O)N1Cc2ccccc2CC1C(=O)N(C)CC(=O)Nc1ccc(OC)cc1 (configuration not stated),·,0.1%,-20.5%,1.3%,·
COc1ccc(S(=O)(=O)N2CCCCCC2)cc1NC(=O)c1ccccc1F,·,-4.6%,-80.5%,16.4µM*,·
O=C(Nc1ccc(N2CCCCCC2)cc1)c1cccc(S(=O)(=O)N2CCOCC2)c1,·,10.1%,4.11µM*,7.31µM*,·
CC1CCc2c(nc3ncnn3c2NCCc2ccccc2F)C1 (configuration not stated),-38.8%,2.8%,13µM*,?,-23.4%
Cc1nn2c(NCc3cccnc3)c3c(nc2c1-c1ccccc1)CCC3,9.9%,·,?,?,4.9%
